Assay [1] is described as follows: glutamate transport activators, MN-1 cells, MN-1 cell line (AID 1612).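 Also: tested at 1 µM final; 0% = mean of DMSO vehicle wells on each plate; positive means more glutamate uptake than control and negative means less.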 The conditions noted are these: MN-1 motor neuron cells, stronger effect = higher value.
Assay [2] in a line: GFP-Q80 aggregate reduction, neuronal-like cells, cell-based, NGF-treated PC12, GFPQ80 (AID 1614).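 Also: lower means fewer inclusions and 0 means no inclusions at all.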 To be noted: PC12 NGF-treated GFP-polyQ80 inclusion reduction.
Assay [3] is described as follows: 75Q-TubH aggregate inhibition, S. cerevisiae, yeast (AID 1616). The conditions noted are these: S. cerevisiae 75Q-TubH polyglutamine aggregation suppression; stronger effect = higher value.
The nature of assay [4]: compounds altering viability of human ES cells (AID 493140; call rule not given here;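 also: cells exposed to compounds for four days before counting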). To be noted: human embryonic stem cell survival screen; stronger effect = higher value.
Assay [5] in a line: Wnt pathway potentiators raising nuclear beta-catenin – imaging, WNT3A-conditioned medium, mouse C2C12, NPC library, primary screen (AID 1117326; in the data active = nuclear beta-catenin stimulation mostly above about 4.2%, no sharp cut-off; inactive = mostly below about 10%). The conditions noted are these: stronger effect = higher value.
Assay [6] is described as follows: P. berghei load reduction in hepatocytes – cell-based, HepG2, luciferase luminescence, HepG2 viability, primary screen (AID 624349).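 Also: 100% = mean of DMSO negative control wells on the same plate.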 The conditions noted are these: P. berghei liver stage in HepG2, luciferase luminescence, concentration not given here; parasite load remaining: stronger effect = lower value; viability: measured here: HepG2 viability without parasites.

Several values for one entry are separate records, joined by “and”; a condition that tells them apart may be missing. Equal values may be shown once. Activity calls are given as the source filed them. Rule as the data show it, unless noted: active = parasite load remaining mostly below about 12% (no sharp cut-off); inactive = mostly above about 10%.

Take `CCN(CCCCOC(=O)c1ccc(OC)c(OC)c1)C(C)Cc1ccc(OC)cc1` (stereo unspecified): in assay [1], the glutamate uptake change came to 1.65%. The inclusion score in assay [2] stood at 2. Besides, the aggregation suppression score in assay [3] was determined as 1.35. For the same compound, in assay [4], the survival was 13.9 (inactive). Also, the nuclear beta-catenin stimulation in assay [5] (at 10 µM) is 0.6% (inactive); in assay [5] (stimulation, at 2 µM), 0.5%.

In the case of `COc1cc(C(=O)NCc2ccc(OCCN(C)C)cc2)cc(OC)c1OC`, the glutamate uptake change in assay [1] was 0.14%. This compound also displayed an inclusion score in assay [2] of 2. The aggregation suppression score in assay [3] was found to be 0.824. In addition, the survival in assay [4] is 15.8 (inactive). Besides, the nuclear beta-catenin stimulation was 9.2% (inactive) in assay [5] (at 10 µM) and 5.8% in assay [5] (stimulation, at 2 µM).

The term viability denotes a read-out of living cells in per cent, often relative to untreated cells. Take `CCC(Cc1c(I)cc(I)c(N)c1I)C(=O)O` (stereo unspecified): in assay [1], the glutamate uptake change was determined as 7.36%. The same compound came in with an inclusion score in assay [2] of 2. For the same compound, the aggregation suppression score in assay [3] is 0.027. Moreover, the survival in assay [4] is 8.83 (inactive). Also, the parasite load remaining in assay [6] is 85.1% (inactive) and 170% (inactive) and 66.3% (inactive). In addition, the viability in assay [6] was 78.9% and 86.3% and 103%. Moreover, the nuclear beta-catenin stimulation in assay [5] (at 10 µM) is 1.2% (inactive); in assay [5] (stimulation, at 2 µM), -1.1%.

Consider `Cc1cc(C)nc(NS(=O)(=O)c2ccc(N)cc2)n1`, for which, in assay [1], the glutamate uptake change stood at 2.45%. Moreover, in assay [2], the inclusion score amounted to 2. In assay [3], this compound registered an aggregation suppression score of 1.21. In addition, in assay [4], the survival is 3.75 (inactive). For the same compound, in assay [6], the parasite load remaining is 78.5% (inactive) and 292% (inactive) and 25.7% (inactive); the viability is 96.6% and 70.6% and 93.3%. For the same compound, in assay [5] (at 10 µM), the nuclear beta-catenin stimulation is 0.2% (inactive). The nuclear beta-catenin stimulation in assay [5] (stimulation, at 2 µM) amounted to 0.2%.

For the compound `CC(C)(Oc1ccc(Cl)cc1)C(=O)O`, in assay [1], the glutamate uptake change is 12.1%. In assay [2], this compound returned an inclusion score of 2. Moreover, the aggregation suppression score in assay [3] worked out at 1.01. In addition, the survival in assay [4] is 4.75 (inactive). In assay [6], the parasite load remaining is 91.8% (inactive) and 94% (inactive); the viability is 98.7% and 75.8%. Also, in assay [5] (at 10 µM), the nuclear beta-catenin stimulation was 1.8% (inactive). In addition, the nuclear beta-catenin stimulation in assay [5] (stimulation, at 2 µM) worked out at 2.1%.

As to `CC(=O)Nc1ccc(OCC(O)CNC(C)C)cc1` (stereo unspecified), the glutamate uptake change in assay [1] was -0.19%. The same compound returned an inclusion score in assay [2] of 2. In assay [3], this compound registered an aggregation suppression score of 1.1. The survival in assay [4] was 20.5 (inactive). Moreover, in assay [6], the parasite load remaining was 80.4% (inactive) and 87% (inactive) and 55.4% (inactive); the viability is 110% and 75.8% and 108%. Moreover, the nuclear beta-catenin stimulation in assay [5] (at 10 µM) was 0.5% (inactive). For the same compound, the nuclear beta-catenin stimulation in assay [5] (stimulation, at 2 µM) turned out to be 1.7%.

As to `O=C(Cn1ccnc1[N+](=O)[O-])NCCO`, the glutamate uptake change in assay [1] was found to be 16.4%. The compound also yielded an inclusion score in assay [2] of 2. In assay [3], this compound gave an aggregation suppression score of 0.925. Further, the survival in assay [4] was 5.17 (inactive). Further, in assay [6], the parasite load remaining is 107% (inactive) and 46.8% (inactive); the viability is 103% and 102%. Besides, the nuclear beta-catenin stimulation in assay [5] (at 10 µM) was -1.8% (inactive). Besides, the nuclear beta-catenin stimulation in assay [5] (stimulation, at 2 µM) amounted to 0.3%.

On to `NS(=O)(=O)c1cc2c(cc1Cl)NC(CSCc1ccccc1)=NS2(=O)=O`, for which the glutamate uptake change in assay [1] is -3.22%. In assay [2], this compound yielded an inclusion score of 2. Moreover, the aggregation suppression score in assay [3] worked out at 1.51. In assay [4], the survival was 3.08 (inactive). Further, in assay [6], the parasite load remaining was 72.5% (inactive) and 98.3% (inactive) and 56.3% (inactive). The viability in assay [6] is 97% and 76.2% and 98.6%. For the same compound, the nuclear beta-catenin stimulation in assay [5] (at 10 µM) is -0.6% (inactive); in assay [5] (stimulation, at 2 µM), 0.7%.

For the compound `CCCCOc1ccc(CC(=O)NO)cc1`, the glutamate uptake change in assay [1] is 0.25%. The inclusion score in assay [2] was determined as 2. In assay [3], this compound showed an aggregation suppression score of 1.14. The survival in assay [4] is 12.2 (inactive). Further, in assay [6], the parasite load remaining was 13.5% (inactive) and 151% (inactive) and 84.2% (inactive); the viability is 47.8% and 71.4% and 91%. The nuclear beta-catenin stimulation in assay [5] (at 10 µM) is 0% (inactive). The nuclear beta-catenin stimulation in assay [5] (stimulation, at 2 µM) was 0.3%.

Regarding `CO[C@@]1(NC(=O)C(C(=O)O)c2ccc(O)cc2)C(=O)N2C(C(=O)O)=C(CSc3nnnn3C)CO[C@@H]21` (stereo partly specified), the glutamate uptake change in assay [1] worked out at 0.13%. In addition, in assay [2], the inclusion score turned out to be 1. Also, the aggregation suppression score in assay [3] worked out at 1.14. Besides, the survival in assay [4] is 6.42 (inactive). For the same compound, in assay [6], the parasite load remaining is 95.7% (inactive) and 71.7% (inactive); the viability was 77.5% and 90.5%. Moreover, in assay [5] (at 10 µM), the nuclear beta-catenin stimulation is 1.6% (inactive). Also, the nuclear beta-catenin stimulation in assay [5] (stimulation, at 2 µM) was -0.2%.
